# The supplement of paper PMC12645437, “Orthogonal IMiD-Degron Pairs Induce Selective Protein Degradation in Cells” (ACS Chemical Biology, 2025)
# The full ranking holds about 8,300 sequences; the median of “log2 fold change of degron read counts, EGFP-low vs EGFP+ sorted cells (limma voom), compound-induced degradation” is about -1.1, and the highest 2% start at about 3.2. Only a selection was taken, and the highest values are over-represented in it overall.
# T1: CRBN, Q96SW2
# T1 chain: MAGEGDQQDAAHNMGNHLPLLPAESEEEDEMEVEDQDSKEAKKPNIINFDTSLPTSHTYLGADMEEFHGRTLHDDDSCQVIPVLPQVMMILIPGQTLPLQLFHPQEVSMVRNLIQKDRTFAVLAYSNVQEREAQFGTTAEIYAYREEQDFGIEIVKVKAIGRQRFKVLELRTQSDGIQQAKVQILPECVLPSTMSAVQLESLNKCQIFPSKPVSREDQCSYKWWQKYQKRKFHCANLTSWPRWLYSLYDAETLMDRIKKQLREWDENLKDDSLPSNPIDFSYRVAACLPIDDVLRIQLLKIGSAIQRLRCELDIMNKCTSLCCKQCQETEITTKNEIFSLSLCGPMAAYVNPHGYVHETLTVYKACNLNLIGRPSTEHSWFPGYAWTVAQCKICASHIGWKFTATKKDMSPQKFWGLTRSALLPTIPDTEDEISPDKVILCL
# B1: 46F_47C_49D_50Q_52G_53A_54V_55F_67L_, Q9UKT9 (peptide)
# chain: FCCDQCGAVFTQKGNLLRHIKL
# B2: 46F_47E_49D_50V_52G_53A_54H_55F_67L_, Q9UKT9 (peptide)
# chain: FECDVCGAHFTQKGNLLRHIKL
# B3: 46F_47E_49P_50Q_52G_53A_54P_55F_67L_, Q9UKT9 (peptide)
# chain: FECPQCGAPFTQKGNLLRHIKL
# B4: 46F_47M_49N_50Q_52G_53A_54K_55F_67L_, Q9UKT9 (peptide)
# chain: FMCNQCGAKFTQKGNLLRHIKL
# B5: 46L_47E_49E_50I_52G_53F_54G_55C_67L_, Q9UKT9 (peptide)
# chain: LECEICGFGCTQKGNLLRHIKL
# B6: 46F_47M_49D_50V_52G_53A_54Q_55F_67L_, Q9UKT9 (peptide)
# chain: FMCDVCGAQFTQKGNLLRHIKL
# B7: 46F_47H_49N_50I_52G_53A_54C_55F_67L_, Q9UKT9 (peptide)
# chain: FHCNICGACFTQKGNLLRHIKL
# B8: 46F_47G_49N_50Q_52G_53H_54W_55F_67L_, Q9UKT9 (peptide)
# chain: FGCNQCGHWFTQKGNLLRHIKL
# B9: 46F_47N_49P_50Q_52G_53A_54G_55F_67L_, Q9UKT9 (peptide)
# chain: FNCPQCGAGFTQKGNLLRHIKL
# B10: 46F_47Y_49E_50I_52G_53A_54C_55F_67L_, Q9UKT9 (peptide)
# chain: FYCEICGACFTQKGNLLRHIKL
# B11: 46F_47T_49E_50I_52G_53A_54C_55F_67L_, Q9UKT9 (peptide)
# chain: FTCEICGACFTQKGNLLRHIKL
# B12: 46F_47D_49E_50I_52G_53A_54C_55F_67L_, Q9UKT9 (peptide)
# chain: FDCEICGACFTQKGNLLRHIKL
# B13: 46F_47V_49E_50I_52G_53A_54C_55F_67L_, Q9UKT9 (peptide)
# chain: FVCEICGACFTQKGNLLRHIKL
# B14: 46F_47S_49E_50I_52G_53A_54C_55F_67L_, Q9UKT9 (peptide)
# chain: FSCEICGACFTQKGNLLRHIKL
# B15: 46F_47C_49E_50I_52G_53A_54C_55F_67L_, Q9UKT9 (peptide)
# chain: FCCEICGACFTQKGNLLRHIKL
# B16: 46F_47K_49E_50I_52G_53A_54C_55F_67L_, Q9UKT9 (peptide)
# chain: FKCEICGACFTQKGNLLRHIKL
# B17: 46F_47E_49E_50I_52G_53A_54C_55F_67L_, Q9UKT9 (peptide)
# chain: FECEICGACFTQKGNLLRHIKL
# B18: 46F_47Q_49E_50I_52G_53A_54C_55F_67L_, Q9UKT9 (peptide)
# chain: FQCEICGACFTQKGNLLRHIKL
# B19: 46F_47R_49E_50I_52G_53A_54C_55F_67L_, Q9UKT9 (peptide)
# chain: FRCEICGACFTQKGNLLRHIKL
# B20: 46F_47G_49E_50I_52G_53A_54C_55F_67L_, Q9UKT9 (peptide)
# chain: FGCEICGACFTQKGNLLRHIKL
# B21: 46F_47M_49E_50I_52G_53A_54C_55F_67L_, Q9UKT9 (peptide)
# chain: FMCEICGACFTQKGNLLRHIKL
# B22: 46F_47Y_49N_50I_52G_53A_54F_55F_67L_, Q9UKT9 (peptide)
# chain: FYCNICGAFFTQKGNLLRHIKL
# B23: 46F_47Y_49E_50Q_52G_53A_54E_55F_67L_, Q9UKT9 (peptide)
# chain: FYCEQCGAEFTQKGNLLRHIKL
# B24: 46F_47H_49P_50Q_52G_53A_54C_55F_67L_, Q9UKT9 (peptide)
# chain: FHCPQCGACFTQKGNLLRHIKL
# B25: 46F_47K_49P_50V_52G_53A_54A_55F_67L_, Q9UKT9 (peptide)
# chain: FKCPVCGAAFTQKGNLLRHIKL
# B26: 46F_47E_49E_50I_52G_53H_54P_55F_67L_, Q9UKT9 (peptide)
# chain: FECEICGHPFTQKGNLLRHIKL
# B27: 46F_47W_49P_50I_52G_53H_54K_55F_67L_, Q9UKT9 (peptide)
# chain: FWCPICGHKFTQKGNLLRHIKL
# B28: 46F_47F_49P_50I_52G_53R_54W_55F_67L_, Q9UKT9 (peptide)
# chain: FFCPICGRWFTQKGNLLRHIKL
# Target: T1, CRBN, Q96SW2
# Test: log2 fold change of degron read counts, EGFP-low vs EGFP+ sorted cells (limma voom), compound-induced degradation; higher = more compound-induced degradation of the degron-EGFP fusion; degrons are variants of IKZF1/3 zinc finger 2; compound dose not given here
# Conditions: Jurkat, 18 h
# Description: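 Pooled library of 8380 IKZF3 ZF2 degron mutants (positions 146-167 varied within the IKZF3 130-189 degron; only the varied core is printed, flanks not printed) fused to EGFP with IRES-mCherry, lentivirally expressed in Jurkat cells. mCherry+ cells were treated with one IMiD compound for 18 h (dose not stated) and FACS-sorted into EGFP-low and EGFP+ populations. Degron sequences were counted by NGS, and log2FC (EGFP-low vs EGFP+) was estimated by limma voom over 3 biological replicates.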
# [1] = compound: compound 19 (5-tert-butyl-thalidomide)
# [2] = compound: compound 22 (5-morpholino-thalidomide)
# [3] = compound: compound 33 (diphenyl IMiD analogue)
# 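Note: pooled lentiviral library of zinc finger degron-EGFP fusions in mCherry-positive Jurkat cells, FACS-sorted after compound exposure, with degron abundance counted by next-generation sequencing.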
Sequence,log2 fold change of degron read counts [1],log2 fold change of degron read counts [2],log2 fold change of degron read counts [3],log2 fold change of degron read counts (compound: thalidomide)
B1,-2.49,-1.9,-0.705,-2.14
B2,-2.74,-4.09,-1.55,-1.76
B3,-2.11,-2.37,-1.67,-1.19
B4,-2.87,-2.47,-2.42,-2.11
B5,-0.956,-2.31,-1.15,-0.202
B6,-1.67,-1.16,1.5,-0.932
B7,1.16,1.39,0.659,-0.53
B8,-0.98,-1.42,-1.2,-0.959
B9,-0.184,-2.36,-1.35,-2.07
B10,3.73,3.6,2.92,1.43
B11,1.77,2.36,2.49,2.86
B12,1.52,-0.309,0.629,0.633
B13,0.542,1.78,2.28,2.75
B14,3.31,2.47,2.56,1.4
B15,2.78,2.06,2.71,2.24
B16,-0.172,-3.02,-3.63,-0.785
B17,0.505,-1.14,1.9,2.35
B18,1.23,3.08,2.71,3.48
B19,0.0911,-0.251,1.83,1.53
B20,3.4,2.93,2.06,1.14
B21,0.319,0.12,2.53,1.09
B22,1.22,1.41,0.651,-0.835
B23,-0.252,-0.709,-0.311,-2.41
B24,-0.735,-0.785,0.174,-1.82
B25,1.7,-0.2,-1.11,0.798
B26,-2.97,-3.81,-1.95,-1.68
B27,-0.246,-0.231,-0.673,-0.717
B28,1.04,1,-0.146,-0.692
